Results from PubChem BioAssay (Tox21).
Where “and” joins values, the source holds several entries; their conditions need not be identical. Equal entries are not always repeated. Records with an inconclusive call do not appear. A call without a number means that no potency is given here. Some structures have more than one record in an assay (separate samples or runs), and their calls can disagree. Calls of active or inactive are those of the source. Unless noted, calls follow the shape of the dose curve; as a rule, active = well fitted curve in the direction sought with a large enough effect in the repeat runs; inconclusive = weak or mixed curves; inactive = no such curve, though single readings can be large; an effect the other way counts as inactive or inconclusive.

Assays:
[1] = qHTS assay to identify aromatase inhibitors - cell viability counter screen (AID 743084);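 also: cells stimulated with testosterone during compound exposure; nearly all actives have a fitted effect of over 55% in size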; also: potency is read from the fitted curve at half-maximal effect
[2] = target: Aryl hydrocarbon receptor (Homo sapiens) (UniProt P35869); assay: qHTS assay to identify small molecule that activate the aryl hydrocarbon receptor (AhR) signaling pathway (AID 743085); also: nearly all actives have a fitted effect of over 15% in size; also: potency is read from the fitted curve at half-maximal effect;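 as to activation: HG2L7.5c1 human HepG2 liver cells with stably integrated DRE-driven firefly reporter; series mostly up to about 70 µM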
Method in brief: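 Reporter assay in engineered HepG2 line HG2L7.5c1, whose plasmid carries twenty dioxin responsive elements upstream of firefly luciferase. Treatment lasted 24 h at 37C; ONE-Glo luminescence gauged induction.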

[3] = qHTS assay to identify small molecule that activate the aryl hydrocarbon receptor (AhR) signaling pathway - cell viability counter screen (AID 743086); also: nearly all actives have a fitted effect of over 45% in size; also: potency is read from the fitted curve at half-maximal effect
Method in brief: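 HepG2-AhR-luc (HG2L7.5c1) cells, 4000/well, were preincubated 5 h at 37C, exposed to compound in qHTS format for 24 hr at 37C, then given CellTiter-Fluor for 30 min; viability was read as fluorescence in the reporter wells.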

[4] = qHTS assay to identify small molecule antagonists of the peroxisome proliferator-activated receptor gamma (PPARg) signaling pathway - cell viability counter screen (AID 743194); also: nearly all actives have a fitted effect of over 55% in size; also: potency is read from the fitted curve at half-maximal effect
Method in brief: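 PPARg-UAS-bla HEK293H cells were plated, rested 5 h at 37 C, then treated with compounds plus rosiglitazone (50 nM final) for 17 h at 37 C; viability was then read by CellTiter-Glo luminescence after 30 min at room temperature.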

[5] = qHTS assay for small molecule agonists of the antioxidant response element (ARE) signaling pathway (AID 743202; active = well fitted activation curve with a large enough effect in the signal ratio in the repeat runs, not every such curve was filed as active; the % refers to the signal ratio; also: potency is read from the fitted curve at half-maximal effect)
Method in brief: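 Steps: seed ARE-bla HepG2 cells (2,000/well); incubate 5 h at 37 C; add compounds by pin tool; incubate 16 h at 37 C; add FRET substrate; read fluorescence after 2 h at RT.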

[6] = qHTS assay for small molecule agonists of the antioxidant response element (ARE) signaling pathway - cell viability counter screen (AID 743203; calls by dose curve; also: nearly all actives have a fitted effect of over 55% in size; also: potency is read from the fitted curve at half-maximal effect)
Method in brief: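 ATP content via CellTiter-Glo luminescence served as the viability measure. Cells: ARE-bla HepG2, 2,000 per well. Exposure: 16 hrs, 37C/5% CO2.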

[7] = qHTS assay for small molecule activators of the heat shock response signaling pathway - cell viability counter screen (AID 743209); also: nearly all actives have a fitted effect of over 50% in size; also: potency is read from the fitted curve at half-maximal effect
Method in brief: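 Compounds dissolved in DMSO were added to overnight-plated HSE-bla HeLa cells and left 5 h at 37 C. Cell viability was quantified by luminescence using CellTiter-Glo.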

[8] = qHTS assay for small molecule activators of the heat shock response signaling pathway (AID 743210; active = well fitted activation curve with a large enough effect in the signal ratio in the repeat runs, with a control signal flat, not every such curve was filed as active; the % refers to the signal ratio;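 also: HeLa cells with beta-lactamase reporter driven by heat shock elements; series mostly up to about 63 µM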)
Method in brief: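 Activation of heat shock element-controlled beta-lactamase expression is measured in HeLa cells by LiveBLAzer FRET fluorescence, with compound exposure lasting 5 h at 37 C and substrate loading 2.5 h at room temperature.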

[9] = target: Peroxisome proliferator-activated receptor gamma (Homo sapiens) (UniProt P37231); assay: qHTS assay to identify small molecule agonists of the peroxisome proliferator-activated receptor gamma (PPARg) signaling pathway (AID 743094; active = well fitted activation curve with a large enough effect in the signal ratio in the repeat runs, not every such curve was filed as active; the % refers to the signal ratio)
Method in brief: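 Agonism was assessed in a beta-lactamase reporter system, HEK293H cells with a stably integrated UAS-bla construct under PPARg control; the 17 h treatment at 37C preceded a 1 h room-temperature FRET substrate read.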

[10] = target: Peroxisome proliferator-activated receptor gamma (Homo sapiens) (UniProt P37231); assay: qHTS assay to identify small molecule antagonists of the peroxisome proliferator-activated receptor gamma (PPARg) signaling pathway (AID 743191; calls by dose curve; also: nearly all actives have a fitted effect of over 30% in size; also: potency is read from the fitted curve at half-maximal effect)
Method in brief: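 GeneBLAzer PPARg UAS-bla HEK293H cells carrying a UAS-driven beta-lactamase reporter were plated at 3000 cells/well, preincubated 5 h at 37C, then given compound for 17 h at 37C; LiveBLAzer B/G FRET substrate was read after 1 h at room temperature.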

Chain of Peroxisome proliferator-activated receptor gamma (Homo sapiens) (P37231 whole entry, looked up): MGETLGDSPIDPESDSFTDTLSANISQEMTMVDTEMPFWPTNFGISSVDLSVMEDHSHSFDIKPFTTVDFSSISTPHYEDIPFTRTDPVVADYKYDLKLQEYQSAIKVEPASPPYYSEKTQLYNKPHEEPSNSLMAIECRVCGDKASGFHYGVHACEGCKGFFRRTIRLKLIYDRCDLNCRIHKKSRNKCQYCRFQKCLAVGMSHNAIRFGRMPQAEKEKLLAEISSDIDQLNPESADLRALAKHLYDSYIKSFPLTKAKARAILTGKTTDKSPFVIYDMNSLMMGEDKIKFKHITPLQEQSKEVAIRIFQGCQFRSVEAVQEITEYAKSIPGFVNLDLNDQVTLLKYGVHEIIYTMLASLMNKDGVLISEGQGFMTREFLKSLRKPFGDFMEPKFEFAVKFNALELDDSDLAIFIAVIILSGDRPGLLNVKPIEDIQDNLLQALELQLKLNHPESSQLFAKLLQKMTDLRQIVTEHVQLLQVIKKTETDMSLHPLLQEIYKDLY
Chain of Aryl hydrocarbon receptor (Homo sapiens) (P35869 whole entry, looked up): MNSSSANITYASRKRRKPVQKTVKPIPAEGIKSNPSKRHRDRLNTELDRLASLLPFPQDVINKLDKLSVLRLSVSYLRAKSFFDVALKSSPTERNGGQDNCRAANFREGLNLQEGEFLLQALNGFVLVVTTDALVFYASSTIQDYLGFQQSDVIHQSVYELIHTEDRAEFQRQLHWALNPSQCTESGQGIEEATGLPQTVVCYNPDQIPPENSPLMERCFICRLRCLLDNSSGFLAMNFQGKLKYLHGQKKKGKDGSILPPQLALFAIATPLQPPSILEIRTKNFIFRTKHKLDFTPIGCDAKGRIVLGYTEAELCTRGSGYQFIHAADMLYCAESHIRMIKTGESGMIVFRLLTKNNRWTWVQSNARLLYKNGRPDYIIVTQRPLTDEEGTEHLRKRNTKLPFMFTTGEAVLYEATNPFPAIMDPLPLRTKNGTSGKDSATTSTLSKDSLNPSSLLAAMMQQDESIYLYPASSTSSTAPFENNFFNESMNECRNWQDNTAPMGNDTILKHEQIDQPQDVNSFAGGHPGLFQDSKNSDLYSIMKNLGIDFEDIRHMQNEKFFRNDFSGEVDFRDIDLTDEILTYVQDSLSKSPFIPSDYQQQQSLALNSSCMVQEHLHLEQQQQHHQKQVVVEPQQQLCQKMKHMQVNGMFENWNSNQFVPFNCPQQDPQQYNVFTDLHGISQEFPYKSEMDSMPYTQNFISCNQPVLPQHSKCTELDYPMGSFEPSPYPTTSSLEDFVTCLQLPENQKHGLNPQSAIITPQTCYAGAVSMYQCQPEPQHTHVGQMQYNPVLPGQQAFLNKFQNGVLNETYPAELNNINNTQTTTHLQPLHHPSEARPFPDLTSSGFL

Compound | Potency [1] | Potency [2] | Potency [3] | Potency [4] | Potency [5] | Potency [6] | Potency [7] | Potency [8] | Potency [9] | Potency [10]
CC1CC(OC(=O)C(O)c2ccccc2)CC(C)(C)N1C (stereo not given) | inactive | inactive | inactive | inactive | inactive | inactive | inactive | inactive | – | –
CCC(OCCCOC)OC(C)=O (stereo not given) | inactive | inactive | inactive | inactive | inactive | inactive | inactive | inactive | – | –
CC(=O)Oc1ccc([N+](=O)[O-])cc1CCl | 27.3 µM (active) | inactive | – | inactive | – | – | inactive | inactive | inactive | –
CC(C)C(O)(c1ccc(OC(F)(F)F)cc1)c1cncnc1 (stereo not given) | inactive | inactive | inactive | inactive | – | inactive | inactive | – | – | –
CC(C)c1nc(CN(C)C(=O)N[C@H](C(=O)N[C@@H](Cc2ccccc2)C[C@H](O)[C@H](Cc2ccccc2)NC(=O)OCc2cncs2)C(C)C)cs1 | inactive and 23.7 µM (active) | inactive | inactive and 13.3 µM (active) | inactive | – | – | inactive | inactive | – | –
Clc1cc(Cl)nc(Cl)n1 | inactive | inactive | inactive | 49.6 µM (active) | – | – | inactive | inactive | – | –
O=C1Cc2ccccc2N1c1c(Cl)cccc1Cl | inactive | inactive | – | inactive | – | inactive | inactive | inactive | inactive | –
CCOC(=O)c1ccccc1C(=C1C=C(Br)C(=O)C(Br)=C1)c1cc(Br)c(O)c(Br)c1 | inactive | inactive | inactive | – | – | inactive | – | – | – | –
OC[C@H]1O[C@@H](n2cnc3c(=S)nc[nH]c32)[C@H](O)[C@@H]1O | inactive | inactive | inactive | 3.76 µM (active) | 3.35 µM (active) | 2.66 µM (active) | inactive | inactive | – | –
c1csc(SSc2cccs2)c1 | inactive | inactive | – | inactive | inactive | inactive | – | – | – | inactive
CN1C[C@H](C(=O)N[C@]2(C)O[C@@]3(O)[C@@H]4CCCN4C(=O)[C@H](Cc4ccccc4)N3C2=O)C[C@@H]2c3cccc4[nH]cc(c34)C[C@H]21 | inactive | inactive | – | 29.8 µM (active) | – | 29.8 µM (active) | inactive | inactive | – | –
Cc1cccc(O)c1N | inactive | 27.6 µM (active) | inactive | inactive | – | inactive | inactive | inactive | – | –
C[C@@H]1CC(=O)NN=C1c1ccc(NN=C(C#N)C#N)cc1 | 26.6 µM (active) | 15 µM (active) | 26.6 µM (active) | inactive | – | – | inactive | – | – | –
CCCCCCCCC(CCCCCC)C(=O)O (stereo not given) | – | inactive | inactive | 38.9 µM (active) | inactive | – | 17.4 µM (active) | – | – | –
CCOC(C)=O | inactive | – | inactive | inactive | inactive | – | inactive | inactive | inactive | inactive
CC(C)(c1ccccc1)c1ccccc1 | – | inactive | inactive | – | inactive | inactive | inactive | inactive | inactive | –
CCCCCCCC/C=C\CCCCCCCCCCCC(=O)O | inactive | – | inactive | inactive | inactive | – | inactive | inactive | inactive | –
C=C1CCC2CC1C2(C)C (stereo not given) | inactive | – | inactive | inactive | inactive | inactive | inactive | inactive | inactive | –
Oc1ccc(Cl)c2cccnc12 | – | 11.9 µM (active) | inactive | – | 23.7 µM (active) | – | inactive | – | inactive | –
c1cc(N(CC2CO2)CC2CO2)ccc1Cc1ccc(N(CC2CO2)CC2CO2)cc1 (stereo not given) | 27.3 µM (active) | – | 54.5 µM (active) | – | – | – | inactive | – | – | –
CCC(C)COC(C)=O (stereo not given) | inactive | – | inactive | inactive | inactive | inactive | – | – | – | –
Oc1cc2c(cc1O)[C@H]1c3ccc(O)c(O)c3OC[C@@]1(O)C2 | 24.6 µM (active) | – | 27.6 µM (active) | – | – | inactive | inactive | – | inactive | –
CCCCCC[C@@H](O)C/C=C\CCCCCCCC(=O)O | inactive | – | inactive | – | – | – | – | – | inactive | –
Oc1c(I)cc(I)c2cccnc12 | inactive | – | inactive | – | – | inactive | inactive | inactive | inactive | 18.8 µM (active)
c1ccc(C[n+]2cccc3ccccc32)cc1 | inactive | – | inactive | – | – | inactive | inactive | inactive | inactive | inactive
CC(=O)Nc1cc(S(=O)(=O)O)cc2cc(S(=O)(=O)O)c(N=Nc3ccccc3)c(O)c12 | 24.3 µM (active) | – | 19.3 µM (active) | – | inactive | – | inactive | inactive | inactive | –
COC(=O)C1=C(C)NC(C)=C(C(=O)O[C@@H]2CCCN(Cc3ccccc3)C2)[C@@H]1c1cccc([N+](=O)[O-])c1 | inactive | – | – | – | – | – | inactive | inactive | – | –
CCC=CC#N | inactive | – | inactive | inactive | inactive | inactive | inactive | inactive | inactive | –
